Several values for one entry are separate records, joined by “and”; a condition that tells them apart may be missing. Identical values can stand only once. Results filed as inconclusive are left out. Where a call stands in place of a potency, no number is given. Unmarked numbers belong to inactive results. Activity calls are given as the source filed them. Unless noted, calls come from the whole dose curve; as a rule, active = well fitted curve in the direction sought with a large enough effect; inconclusive = small, poorly fitted or top-dose-only effect, or another doubt; inactive = no such curve, though single readings can be large; an effect the other way counts as inactive or inconclusive.
Assays:
[1] = Primary qHTS for small molecule stabilizers of the endoplasmic reticulum resident proteome: Secreted ER Calcium Modulated Protein (SERCaMP) assay (AID 1508630)
In short: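 The SH-SY5Y reporter protocol was run at 3 concentrations up to 38.3 uM (primary) or 11 concentrations (follow-up): 16 h compound, 100 nM thapsigargin for 4 h, then extracellular luciferase luminescence.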

Papain (Carica papaya) = Papain (Carica papaya) (UniProt P00784); assay: Primary qHTS assay for inhibitors of the protease papain (AID 1645873);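 note: papain turnover of Z-FR-AMC read as the AMC fluorescence gain over 10 min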
Sequence of Papain (Carica papaya) (P00784 whole entry, looked up): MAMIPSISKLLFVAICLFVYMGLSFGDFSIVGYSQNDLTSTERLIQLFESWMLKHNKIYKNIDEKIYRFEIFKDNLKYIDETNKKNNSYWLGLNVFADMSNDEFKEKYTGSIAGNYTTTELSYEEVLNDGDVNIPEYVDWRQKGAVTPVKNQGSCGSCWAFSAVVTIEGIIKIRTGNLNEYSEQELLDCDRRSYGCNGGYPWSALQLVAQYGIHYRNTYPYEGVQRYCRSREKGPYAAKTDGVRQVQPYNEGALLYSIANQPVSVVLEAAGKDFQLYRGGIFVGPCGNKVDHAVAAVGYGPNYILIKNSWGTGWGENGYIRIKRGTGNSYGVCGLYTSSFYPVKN

[2] = biological target: Cytochrome P450 2D6 (Homo sapiens) (UniProt P10635); assay: Cytochrome P450 family 2 subfamily D member 6 (CYP2D6) small molecule antagonists: luciferase biochemical (cell-free) qHTS assay (AID 1645840; active = well fitted curve in the direction sought with a large enough effect in the repeat runs; an effect the other way counts as inactive or inconclusive; note: nearly all actives have a fitted effect of over 55% in size; note: potency is the fitted concentration of half-maximal effect)
Sequence of Cytochrome P450 2D6 (Homo sapiens) (P10635 whole entry, looked up): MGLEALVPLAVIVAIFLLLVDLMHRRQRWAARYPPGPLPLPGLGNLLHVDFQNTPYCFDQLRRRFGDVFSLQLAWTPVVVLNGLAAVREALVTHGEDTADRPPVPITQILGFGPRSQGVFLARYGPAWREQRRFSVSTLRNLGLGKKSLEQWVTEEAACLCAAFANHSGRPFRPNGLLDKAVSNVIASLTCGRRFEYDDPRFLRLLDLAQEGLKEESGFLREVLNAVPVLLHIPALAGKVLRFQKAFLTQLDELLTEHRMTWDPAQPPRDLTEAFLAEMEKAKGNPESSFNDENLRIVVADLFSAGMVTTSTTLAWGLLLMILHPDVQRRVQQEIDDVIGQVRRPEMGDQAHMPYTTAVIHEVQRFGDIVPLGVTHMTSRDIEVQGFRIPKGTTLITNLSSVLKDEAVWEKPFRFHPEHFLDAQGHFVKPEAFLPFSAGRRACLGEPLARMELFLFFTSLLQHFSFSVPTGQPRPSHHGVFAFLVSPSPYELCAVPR
In short: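 P450-Glo CYP2D6 system: proluciferin substrate converted by enzyme to luciferin, read by luminescence proportional to activity. Enzyme-substrate mix with compound 10 min at room temperature, then NADPH regeneration 1 h before detection reagent.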

[3] = biological target: Cytochrome P450 2C9 (Homo sapiens) (UniProt P11712); assay: Cytochrome P450 family 2 subfamily C member 9 (CYP2C9) small molecule antagonists: luciferase biochemical (cell-free) qHTS assay (AID 1645842; active = well fitted curve in the direction sought with a large enough effect in the repeat runs; an effect the other way counts as inactive or inconclusive; note: nearly all actives have a fitted effect of over 55% in size; note: potency is the fitted concentration of half-maximal effect)
Sequence of Cytochrome P450 2C9 (Homo sapiens) (P11712 whole entry, looked up): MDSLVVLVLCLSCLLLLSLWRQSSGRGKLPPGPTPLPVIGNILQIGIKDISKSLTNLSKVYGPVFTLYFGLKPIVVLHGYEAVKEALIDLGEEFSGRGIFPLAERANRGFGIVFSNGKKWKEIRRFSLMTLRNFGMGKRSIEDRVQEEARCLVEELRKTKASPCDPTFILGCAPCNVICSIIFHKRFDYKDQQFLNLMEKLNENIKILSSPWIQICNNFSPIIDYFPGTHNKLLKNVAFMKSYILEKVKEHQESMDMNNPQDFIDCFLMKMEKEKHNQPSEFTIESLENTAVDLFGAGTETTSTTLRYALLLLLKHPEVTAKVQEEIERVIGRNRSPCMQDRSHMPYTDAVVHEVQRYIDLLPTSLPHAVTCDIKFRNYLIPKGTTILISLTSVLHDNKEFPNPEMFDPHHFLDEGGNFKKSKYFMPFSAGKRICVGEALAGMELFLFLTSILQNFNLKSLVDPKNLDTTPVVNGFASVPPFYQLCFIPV
In short: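 P450-Glo CYP2C9 system: proluciferin substrate with enzyme in mix containing 0.4% BSA, 10 min at room temperature, then NADPH regeneration solution added and incubated 1 h at 37C. Detection reagent stopped reaction; luminescence read after 20 min as RLU.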

[4] = Primary qHTS for inhibitors of nuclear receptor binding SET domain protein 2 (NSD2) in an isogenic RCH-ACV NSD2 p.E1099K mutant (9B) (AID 1645876); note: nearly all actives have a fitted effect of over 70% in size; note: potency is the fitted concentration of half-maximal effect
[5] = Primary qHTS for inhibitors of nuclear receptor binding SET domain protein 2 (NSD2) in an RCH-ACV wild type WT cells (2C) (AID 1645877); note: nearly all actives have a fitted effect of over 70% in size; note: potency is the fitted concentration of half-maximal effect
[6] = NCATS anti-infectives library activity on HEK293 viability as a counter-qHTS vs the C. elegans viability qHTS (AID 1745854)
In short: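 CellTiter-Glo luminescence, read on a CCD imager, scored viability of HEK293 cells after 24 hr compound exposure at 37C. Library tested in several concentrations, 1:5 steps, up to 41.7 uM; digitonin served as control.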

[7] = NCATS anti-infectives library activity on the primary C. elegans qHTS viability assay (AID 1745855; calls by dose curve); details: C. elegans worm area imaging, day 7; at 41.8 µM (top of the series) unless noted
In short: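 Titration-based screen in worms: eggs hatched overnight in M9, L1 larvae fed TOP10 capsules in S medium with compound, incubated 21 °C for 7 days; fluorescent objects gated by size and intensity at days 0, 3 and 7.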

[8] = A High-Content qHTS Against Drug Library for the Identification of Small Molecules that Inhibit DYT1 Early Onset Primary Dystonia-Associated Cell Pathology (AID 1645839; calls by dose curve)
In short: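 High-content imaging quantified EGFP-TorsinA mislocalization in HEK293-derived cells inducibly expressing DYT1 mutant torsinA, after 48 h exposure to compound given together with tetracycline induction. Cell count served as a toxicity channel alongside %pathology.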

[9] = biological target: Cytochrome P450 3A4 (Homo sapiens) (UniProt P08684); assay: Cytochrome P450 family 3 subfamily A member 4 (CYP3A4) small molecule antagonists: luciferase qHTS assay (AID 1645841; active = well fitted curve in the direction sought with a large enough effect in the repeat runs; an effect the other way counts as inactive or inconclusive; note: nearly all actives have a fitted effect of over 45% in size)
Sequence of Cytochrome P450 3A4 (Homo sapiens) (P08684 whole entry, looked up): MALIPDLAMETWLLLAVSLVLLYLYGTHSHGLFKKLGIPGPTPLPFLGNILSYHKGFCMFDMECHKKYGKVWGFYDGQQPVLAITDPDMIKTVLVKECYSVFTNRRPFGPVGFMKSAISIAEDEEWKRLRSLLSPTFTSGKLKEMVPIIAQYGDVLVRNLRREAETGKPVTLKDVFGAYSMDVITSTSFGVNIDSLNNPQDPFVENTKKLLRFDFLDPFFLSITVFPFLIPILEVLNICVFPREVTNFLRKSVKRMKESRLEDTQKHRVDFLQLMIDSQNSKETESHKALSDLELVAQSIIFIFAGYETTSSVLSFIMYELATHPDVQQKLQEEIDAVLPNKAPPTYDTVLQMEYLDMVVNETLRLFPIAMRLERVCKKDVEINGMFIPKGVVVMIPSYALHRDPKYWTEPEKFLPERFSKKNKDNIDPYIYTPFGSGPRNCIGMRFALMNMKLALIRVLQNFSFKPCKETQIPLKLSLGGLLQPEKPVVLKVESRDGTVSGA
In short: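 Luminescent CYP3A4 activity readout: compounds plus enzyme-substrate mix 10 min at room temperature, reaction started with NADPH regenerating system for 1 h, stopped with detection reagent, read after 20 min. Ketoconazole served as control.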

**Q.** Which results are given for `CCOC(=O)[C@H](CCc1ccccc1)N[C@@H](C)C(=O)N1[C@H](C(=O)O)C[C@H]2CCCC[C@@H]21`?
**A.** Potency [1]: inactive; outcome (Papain (Carica papaya)): inactive

**Q.** Which results are given for `CCC1Nc2cc(Cl)c(S(N)(=O)=O)cc2S(=O)(=O)N1` (stereo not given)?
**A.** Potency [1]: inactive; Potency [2]: inactive; Potency [3]: inactive; Potency [4]: inactive; Potency [5]: inactive

**Q.** Which Potency [1] does the source give for `C[C@H]1[C@H]2CC[C@H]3[C@@H]4CC=C5C[C@@H](N(C)C)CC[C@]5(C)[C@H]4CC[C@]23CN1C` here?
**A.** inactive

**Q.** And the Potency [2]?
**A.** inactive

**Q.** And the Potency [3]?
**A.** inactive

**Q.** What about the activity change, negative = cytotoxicity [6] of the same compound?
**A.** -25.4% [at 8.35 µM]

**Q.** Which Potency [1] does the source give for `O=C(N/N=C/c1ccc([N+](=O)[O-])o1)c1ccc(O)cc1` here?
**A.** inactive

**Q.** And the Potency [2]?
**A.** 3.89 µM (active)

**Q.** What about the Potency [4] of the same compound?
**A.** 5.96 µM (active)

**Q.** What about the Potency [5] of the same compound?
**A.** 8.41 µM (active)

**Q.** Which results are given for `CCCCCCCCCCCCCC[N+](C)(C)Cc1ccccc1`?
**A.** Potency [1]: inactive; Potency [2]: 0.347 µM (active); Potency [4]: 0.335 µM (active); Potency [5]: 0.237 µM (active)

**Q.** Which Potency [1] does the source give for `N/C(=N\N=C\c1ccc(Cl)cc1)N/N=C/c1ccc(Cl)cc1` here?
**A.** inactive

**Q.** And the Potency [2]?
**A.** 15.5 µM (active)

**Q.** And the Potency [3]?
**A.** 13.8 µM (active)

**Q.** And the Potency [4]?
**A.** inactive

**Q.** What about the Potency [5] of the same compound?
**A.** inactive

**Q.** For `OC[C@H]1O[C@@H](Oc2ccc(O)cc2)[C@H](O)[C@@H](O)[C@@H]1O`, which Potency [1] is on record?
**A.** inactive

**Q.** And the Potency [2]?
**A.** inactive

**Q.** What about the Potency [3] of the same compound?
**A.** inactive

**Q.** And the outcome [6]?
**A.** inactive

**Q.** What about the outcome [7] of the same compound?
**A.** inactive [at 83.3 µM]

**Q.** Which Potency [1] does the source give for `C[C@@]12C(=O)OC(=O)[C@]1(C)C1CCC2O1` here?
**A.** inactive

**Q.** And the Potency [2]?
**A.** inactive

**Q.** What about the Potency [4] of the same compound?
**A.** 2.99 µM (active)

**Q.** What about the Potency [5] of the same compound?
**A.** 2.66 µM (active)

**Q.** What does the source list for `CN=C(N)NCCC[C@H](N)C(=O)O`?
**A.** Potency [1]: inactive; outcome (Papain (Carica papaya)): inactive

**Q.** Which results are given for `C[C@H]1O[C@@H](O[C@H]2CC[C@@]3(C)[C@H](CC[C@@H]4[C@@H]3C[C@@H](O)[C@]3(C)[C@@H](C5=CC(=O)OC5)CC[C@]43O)C2)C[C@H](O)[C@@H]1O[C@H]1C[C@H](O)[C@H](O[C@H]2C[C@H](O)[C@H](O[C@@H]3O[C@H](CO)[C@@H](O)[C@H](O)[C@H]3O)[C@@H](C)O2)[C@@H](C)O1`?
**A.** Potency [1]: inactive; Potency [2]: inactive; Potency [3]: inactive; Potency [4]: 0.0668 µM (active); Potency [5]: 0.0944 µM (active)

**Q.** For `O=c1[nH]c(=O)n([C@H]2C[C@H](O)[C@@H](CO)O2)cc1F`, which Potency [1] is on record?
**A.** inactive

**Q.** And the Potency [2]?
**A.** inactive

**Q.** And the Potency [3]?
**A.** inactive

**Q.** And the Potency [4]?
**A.** 13.3 nM (active) and 29.5 nM (active)

**Q.** And the Potency [5]?
**A.** 8.4 nM (active) and 46.8 nM (active)

**Q.** For `CC[C@]12CCCN3CCc4c(n(c5ccccc45)C(=O)C1)[C@@H]32`, which Potency [1] is on record?
**A.** inactive

**Q.** What about the Potency [2] of the same compound?
**A.** 0.0871 µM (active)

**Q.** What about the Potency [4] of the same compound?
**A.** 8.41 µM (active) and 8.17 µM (active)

**Q.** What about the Potency [5] of the same compound?
**A.** 5.96 µM (active)

**Q.** For `CC[C@H](c1ccc(O)cc1)[C@@H](CC)c1ccc(O)cc1`, which Potency [1] is on record?
**A.** inactive

**Q.** What about the Potency [4] of the same compound?
**A.** 11.9 µM (active)

**Q.** And the Potency [5]?
**A.** 8.41 µM (active)

**Q.** With `C[C@@H](O)[C@H]1C(=O)N2C(C(=O)O)=C(S[C@@H]3CN[C@H](CNS(N)(=O)=O)C3)[C@H](C)[C@H]12` as the compound, how does the Potency [1] read?
**A.** inactive

**Q.** And the Potency [2]?
**A.** inactive

**Q.** What about the Potency [4] of the same compound?
**A.** inactive

**Q.** And the Potency [5]?
**A.** inactive

**Q.** Which results are given for `O=C(Oc1cccc2cccnc12)c1ccccc1`?
**A.** Potency [1]: inactive; Potency [2]: inactive; Potency [3]: inactive; Potency [4]: inactive; Potency [5]: inactive

**Q.** Which Potency [1] does the source give for `CCN(CC)CCOc1ccccc1C(=O)CCc1ccccc1` here?
**A.** inactive

**Q.** What about the Potency [2] of the same compound?
**A.** 0.11 µM (active)

**Q.** And the Potency [4]?
**A.** inactive

**Q.** For `Cc1cn([C@H]2C[C@H](F)[C@@H](CO)O2)c(=O)[nH]c1=O`, which Potency [8] is on record?
**A.** inactive

**Q.** What about the Potency [2] of the same compound?
**A.** inactive

**Q.** What about the Potency [9] of the same compound?
**A.** inactive

**Q.** And the Potency [3]?
**A.** inactive

**Q.** And the Potency [4]?
**A.** inactive

**Q.** With `CCOC(=O)[C@@](C)(N)Cc1ccc(O)c(O)c1` as the compound, how does the Potency [8] read?
**A.** inactive

**Q.** And the Potency [2]?
**A.** 7.76 µM (active)

**Q.** Which results are given for `CC(C)NCC(O)c1ccc2ccccc2c1` (stereo not given)?
**A.** Potency [8]: inactive; Potency [2]: 3.47 µM (active); Potency [3]: inactive; Potency [4]: inactive; Potency [5]: inactive

**Q.** With `CC(=O)Nc1ccc(S(=O)(=O)Nc2ccc([N+](=O)[O-])cc2)cc1` as the compound, how does the Potency [8] read?
**A.** inactive

**Q.** And the Potency [2]?
**A.** inactive

**Q.** And the Potency [3]?
**A.** 13.8 µM (active)

**Q.** What about the Potency [4] of the same compound?
**A.** inactive

**Q.** What about the Potency [5] of the same compound?
**A.** inactive

**Q.** With `CCN1CCCC(OC(=O)C(c2ccccc2)c2ccccc2)C1` (stereo not given) as the compound, how does the Potency [8] read?
**A.** inactive

**Q.** What about the Potency [2] of the same compound?
**A.** 1.38 µM (active)

**Q.** And the Potency [3]?
**A.** inactive

**Q.** Which Potency [8] does the source give for `CCCCC(CC)CN1CN(CC(CC)CCCC)CC(C)(N)C1` (stereo not given) here?
**A.** inactive

**Q.** What about the Potency [2] of the same compound?
**A.** 0.219 µM (active)

**Q.** And the Potency [3]?
**A.** inactive

**Q.** With `CCCCNC(=O)NS(=O)(=O)c1ccc(N)cc1` as the compound, how does the Potency [8] read?
**A.** inactive

**Q.** And the Potency [2]?
**A.** inactive

**Q.** What about the Potency [3] of the same compound?
**A.** inactive

**Q.** And the Potency [4]?
**A.** inactive

**Q.** And the Potency [5]?
**A.** inactive

**Q.** Which Potency [8] does the source give for `NC1CCN(c2nc3c(cc2F)c(=O)c(C(=O)O)cn3-c2ccc(F)cc2F)C1` (stereo not given) here?
**A.** inactive

**Q.** And the Potency [2]?
**A.** inactive

**Q.** Which results are given for `O=C(Nc1ncc([N+](=O)[O-])s1)c1cccs1`?
**A.** Potency [8]: inactive; Potency [2]: 13.8 µM (active); Potency [3]: 9.77 µM (active)

**Q.** For `COc1cc(O)c(C(=O)c2ccccc2)cc1S(=O)(=O)O`, which Potency [8] is on record?
**A.** inactive

**Q.** And the Potency [2]?
**A.** inactive

**Q.** And the Potency [3]?
**A.** inactive

Source: PubChem BioAssay (NCATS)
